Source: PubChem BioAssay
The source made the active and inactive calls.

Columns and labels:
[1] = compounds binding Alexa647 anti-His antibody – biochemical, small-molecule microarray, 635 nm fluorescence, artefact control for SMM control protein annotation, primary screen (AID 1128); conditions: higher = more signal;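 also: score merges feature fluorescence with signal-to-noise for each printed compound spot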
[2] = tested on: Human papillomavirus type 1a E7 protein (residues 1-88); assay: HPV1a E7 small-molecule binders, primary screen, biochemical, small-molecule microarray, residues 1-88, 635 nm (AID 1129); conditions: small-molecule microarray binding, fluorescence 635 nm; higher = more signal
[3] = target: Focal adhesion kinase 1 (Homo sapiens) (UniProt Q05397); assay: PTK2 protein binding on printed compound slides – biochemical, small-molecule microarray, 635/667 nm fluorescence, BSA, DTT, primary screen (AID 1130); conditions: 635 nm fluorescence, higher = more signal;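 also: composite of spot emission at 667 nm and signal to noise over triplicate slides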
Sequence of Focal adhesion kinase 1 (Homo sapiens) (Q05397 whole entry, looked up): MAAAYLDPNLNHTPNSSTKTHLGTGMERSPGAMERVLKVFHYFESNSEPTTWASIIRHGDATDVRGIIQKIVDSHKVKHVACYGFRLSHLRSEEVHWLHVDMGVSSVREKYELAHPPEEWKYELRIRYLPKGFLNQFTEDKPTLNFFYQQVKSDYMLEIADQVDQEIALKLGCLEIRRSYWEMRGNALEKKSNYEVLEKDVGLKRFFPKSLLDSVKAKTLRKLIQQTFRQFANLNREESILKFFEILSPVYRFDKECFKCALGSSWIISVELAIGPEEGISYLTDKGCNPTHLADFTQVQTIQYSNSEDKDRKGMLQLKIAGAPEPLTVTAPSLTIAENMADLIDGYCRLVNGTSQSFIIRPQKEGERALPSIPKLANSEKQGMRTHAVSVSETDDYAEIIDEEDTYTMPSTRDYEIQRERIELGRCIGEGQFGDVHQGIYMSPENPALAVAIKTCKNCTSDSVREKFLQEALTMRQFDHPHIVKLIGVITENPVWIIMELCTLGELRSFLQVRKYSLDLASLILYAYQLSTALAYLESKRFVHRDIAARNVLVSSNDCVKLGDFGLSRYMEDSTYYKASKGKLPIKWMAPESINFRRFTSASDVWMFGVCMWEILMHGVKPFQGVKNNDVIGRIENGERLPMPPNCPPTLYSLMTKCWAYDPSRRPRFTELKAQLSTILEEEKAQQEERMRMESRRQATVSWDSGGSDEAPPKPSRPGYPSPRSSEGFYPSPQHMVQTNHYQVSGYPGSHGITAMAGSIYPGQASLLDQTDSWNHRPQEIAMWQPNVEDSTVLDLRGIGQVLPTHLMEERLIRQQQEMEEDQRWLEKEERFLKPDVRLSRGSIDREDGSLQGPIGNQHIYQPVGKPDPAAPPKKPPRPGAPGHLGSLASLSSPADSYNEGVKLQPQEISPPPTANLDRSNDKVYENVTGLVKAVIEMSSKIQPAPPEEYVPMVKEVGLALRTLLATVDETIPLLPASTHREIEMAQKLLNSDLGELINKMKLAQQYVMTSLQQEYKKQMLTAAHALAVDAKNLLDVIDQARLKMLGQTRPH

[4] = tested on: Fibrinogen (Alexa647-labelled); assay: Alexa647-fibrinogen binding to printed small molecules – biochemical, small-molecule microarray, 635/667 nm fluorescence, artefact control for SMM control-protein annotation, profiling panel (AID 1131); conditions: fibrinogen-A647 binding fluorescence, higher = more signal;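 also: z-score merges 667 nm fluorescence with per-spot signal-to-noise over triplicate slides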
[5] = target: Follistatin (Homo sapiens) (UniProt P19883); assay: FST protein binding to printed compounds – biochemical, small-molecule microarray, 635/667 nm fluorescence, primary screen (AID 1132); conditions: 635 nm fluorescence, higher = more signal
Sequence of Follistatin (Homo sapiens) (P19883 whole entry, looked up): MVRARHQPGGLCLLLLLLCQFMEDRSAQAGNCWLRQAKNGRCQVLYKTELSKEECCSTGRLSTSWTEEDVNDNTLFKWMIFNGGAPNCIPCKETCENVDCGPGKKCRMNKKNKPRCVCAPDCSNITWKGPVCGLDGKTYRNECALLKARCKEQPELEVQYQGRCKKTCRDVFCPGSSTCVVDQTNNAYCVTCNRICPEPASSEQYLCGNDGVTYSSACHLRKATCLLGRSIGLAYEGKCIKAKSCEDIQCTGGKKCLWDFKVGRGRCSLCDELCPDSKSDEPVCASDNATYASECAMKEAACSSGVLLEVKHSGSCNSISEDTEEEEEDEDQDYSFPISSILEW

[6] = target: Fibroblast growth factor 2 (Homo sapiens) (UniProt P09038); assay: basic fibroblast growth factor binding to printed compounds – biochemical, small-molecule microarray, 635/667 nm fluorescence, primary screen (AID 1133); conditions: FGF2, fluorescence 635/667, higher = more signal
Sequence of Fibroblast growth factor 2 (Homo sapiens) (P09038 whole entry, looked up): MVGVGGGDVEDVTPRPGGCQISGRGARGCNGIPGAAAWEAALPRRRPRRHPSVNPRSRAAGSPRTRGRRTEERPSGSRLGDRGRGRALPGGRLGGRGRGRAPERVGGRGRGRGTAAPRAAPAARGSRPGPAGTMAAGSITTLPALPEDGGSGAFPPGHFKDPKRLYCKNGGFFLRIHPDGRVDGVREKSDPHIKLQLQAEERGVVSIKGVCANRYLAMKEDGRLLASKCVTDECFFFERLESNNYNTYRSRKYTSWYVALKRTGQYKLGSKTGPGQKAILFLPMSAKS

[7] = JC-1 mitochondrial potential readout, lung cancer cells – cell-based, A549, JC-1 fluorescence, basal, 24 h, 100 nL, profiling panel (AID 1138); conditions: higher = more signal;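 also: A549 lung adenocarcinoma cells under basal conditions with no added stimulus; test concentration not given here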
Lefty1 = Lefty1 protein binding to printed compounds – biochemical, small-molecule microarray, 635/667 nm fluorescence, primary screen (AID 1139); conditions: fluorescence 635/667, higher = more signal
[8] = tested on: wheat germ agglutinin (Triticum aestivum), Alexa647-labelled; assay: Alexa647-WGA lectin binding to printed small molecules – biochemical, small-molecule microarray, 635/667 nm fluorescence, artefact control for SMM control-protein annotation, profiling panel (AID 1140); conditions: WGA-A647 binding, 635 nm fluorescence, higher = more signal;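 also: score merges 667 nm feature emission with signal to noise over triplicate slides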
[9] = target: Luciferin 4-monooxygenase (Photinus pyralis) (UniProt P08659); assay: inhibition of purified Photinus pyralis luciferase – biochemical, luminescence, purified enzyme, 2006 set, primary screen (AID 1141); conditions: purified firefly luciferase, SteadyGlo luminescence, 30 min; higher = more signal, called active from +8 up or from −8 down;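 also: cell-free assay with purified firefly luciferase at 100 ng per well in PBS; test concentration not given here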
Sequence of Luciferin 4-monooxygenase (Photinus pyralis) (P08659 whole entry, looked up): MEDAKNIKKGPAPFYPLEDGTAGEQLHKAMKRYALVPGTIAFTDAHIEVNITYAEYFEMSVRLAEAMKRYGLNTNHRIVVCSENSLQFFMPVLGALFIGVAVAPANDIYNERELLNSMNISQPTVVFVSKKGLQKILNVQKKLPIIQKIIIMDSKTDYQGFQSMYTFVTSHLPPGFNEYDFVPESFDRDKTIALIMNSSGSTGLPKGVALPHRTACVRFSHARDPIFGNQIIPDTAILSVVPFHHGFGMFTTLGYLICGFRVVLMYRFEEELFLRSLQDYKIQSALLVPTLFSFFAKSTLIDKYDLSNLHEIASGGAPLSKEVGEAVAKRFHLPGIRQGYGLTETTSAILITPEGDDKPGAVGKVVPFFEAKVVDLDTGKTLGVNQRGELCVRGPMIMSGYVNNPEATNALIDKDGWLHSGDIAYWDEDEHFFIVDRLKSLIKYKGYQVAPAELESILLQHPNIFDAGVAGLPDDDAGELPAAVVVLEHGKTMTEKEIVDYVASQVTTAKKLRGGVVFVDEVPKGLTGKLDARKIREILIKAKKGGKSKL

SMILES	composite z-score [1]	composite z-score [2]	composite z-score [3]	composite z-score [4]	composite z-score [5]	composite z-score [6]	z-score [7]	composite z-score (Lefty1)	composite z-score [8]	z-score [9]
CC(CO)N1C(=O)[C@]2(C)C3C(=O)OCCC/C=C\[C@H]3OC23C=CCN(c2ccc(Cl)cc2)C(=O)[C@@H]13 (stereo not given in full)	-0.263	-0.48	1.53	-0.316	-0.568	-0.85	0.444	-0.506	-0.335	-0.53 (inactive)
CCN(CC)c1ccc(N2CC=CC34O[C@@H]5/C=C\CCCOC(=O)C5[C@H]3C(=O)N(C(C)CO)[C@@H]4C2=O)cc1 (stereo not given in full)	-0.556	-0.107	-0.294	-0.158	0.077	0.305	1.18	-0.0464	-0.0344	-1.38 (inactive)
CCOC(=O)C[C@H]1[C@H](OC(=O)c2ccccc2-c2ccccc2)[C@@H](NC(=O)c2ccc3ccccc3n2)c2cc(OCCCO)ccc2N1C(=O)Cc1ccc(OC)cc1	-0.186	0.511	0.0434	0.47	0.248	0.268	0.397	0.577	0.509	0.43 (inactive)
O=C1C2C=CC(C(O)c3cccc(O)c3)N(Nc3ccc([N+](=O)[O-])cc3)C2C(=O)N1c1ccccc1 (stereo not given)	1.18	0.785	0.264	0.578	0.418	0.526	-1.15	0.292	0.0289	0.931 (inactive)
COc1ccccc1CN1C(=O)c2ccccc2[C@](Cc2ccccc2I)(C(=O)O)[C@@H]1c1ccc(CO)cc1	1.76	1.21	0.758	0.809	1.26	1.33	0.227	0.74	0.762	-1.01 (inactive)
CC(C)=C1C(=O)C(c2ccccc2)=C2CN3C(=O)N(CCc4ccccc4)C(=O)[C@]3(Cc3ccc(C(F)(F)F)cc3)[C@H]21	-0.0822	0.566	1.01	-0.0056	0.0359	-1.29	1.57	-1.16	0.8	0.359 (inactive)
CCCC[C@@H](O)C1=C(COC)C[C@H]2C(=O)N(C)C(=O)[C@H]2[C@H]1CO	0.217	-0.165	-0.185	0.171	0.504	0.201	-0.278	1.14	-0.11	0.0646 (inactive)
NC(=O)NCC#Cc1ccc2c(c1)[C@]1(C(=O)N2)[C@H](c2ccccc2OCCO)N2[C@H](c3ccccc3)[C@H](c3ccccc3)OC(=O)[C@H]2[C@@H]1C(=O)NC[C@H](O)c1ccccc1	1.1	-0.28	0.183	0.699	0.109	-0.751	-0.203	-0.0823	0.91	0.896 (inactive)
CCCCC(CC)C(O)C1C=CC2C(=O)N(c3ccccc3)C(=O)C2N1Nc1ccc(C#N)cc1 (stereo not given)	1.34	1.21	0.702	0.922	1.07	0.208	-0.213	0.131	1.12	-1.92 (inactive)
CCCNC(=O)[C@@]1(C)c2ccccc2C(=O)N(c2ccc(C)cn2)[C@H]1c1ccc(CO)cc1	0.0998	-0.268	0.23	-1.78	0.169	-0.465	0.672	-0.0558	-0.311	-0.714 (inactive)
COC(=O)C1=CC(CCCO)=CC(c2cccs2)N(C)C=C1C(=O)OC (stereo not given)	0.15	-0.5	0.143	-0.198	-0.344	-0.498	0.0963	-0.307	0.507	-0.674 (inactive)
C=CCC(OC(C)=O)[C@@H]1[C@@H](N(Cc2ccc(-c3ccccc3)cc2)C(=O)c2ccc(-c3ccccc3)cc2)c2cc(OCCCO)ccc2N1C(=O)c1ccc2ccccc2c1 (stereo not given in full)	-0.162	0.0751	-0.138	-0.239	0.707	-0.193	0.657	0.476	-0.094	-0.424 (inactive)
COCCOC(=O)N1C(=O)[C@@]2(c3cc(C#CC4=CCCCC4)ccc31)[C@H](c1ccccc1OCCO)N1[C@H](c3ccccc3)[C@H](c3ccccc3)OC(=O)[C@H]1[C@@H]2C(=O)NC[C@H](O)c1ccccc1	0.705	1.14	0.303	0.882	1.36	1.52	-0.701	1.46	0.658	-1.04 (inactive)
Cc1ccc(S[C@]2(C(=O)O)CC(=O)N(C3CCCCC3)[C@@H]2c2ccc(CO)cc2I)cc1	0.96	1.22	-0.155	0.745	1.19	0.101	-0.996	-0.163	0.89	0.453 (inactive)
CC[C@@H]1C=C(C(=O)O)[C@H](c2ccccc2)N1S(=O)(=O)c1ccc(C)cc1	2.57	1.17	0.178	0.594	-0.0393	-0.241	-0.719	0.362	1.05	1.09 (inactive)
CCCC1(C(=O)OC)C=C2C(=C(C)C(=O)C2C)CN1 (stereo not given)	2.81	-0.0152	0.0853	0.892	0.503	-0.343	0.511	-0.451	0.594	2.26 (inactive)
O=c1cccc(-c2ccc([N+](=O)[O-])cc2)o1	0.504	0.963	0.21	-0.301	1.28	1.05	-0.233	1.4	0.301	1.68 (inactive)

SMILES	composite z-score [1]	composite z-score [2]	composite z-score [3]	composite z-score [4]	composite z-score [5]	composite z-score [6]	z-score [7]	composite z-score (Lefty1)	composite z-score [8]	z-score [9]
C=CCNC(=O)[C@@H]1[C@H]2C(=O)O[C@H](c3ccccc3)[C@H](c3ccccc3)N2[C@H](c2ccccc2OCCO)[C@@]12C(=O)N(C(=O)OCCOC)c1ccc(C#CC3(O)CCCCCC3)cc12	0.713	1.22	0.894	0.905	1.34	0.924	-1.2	0.988	0.323	0.558 (inactive)
Cc1cc(C)c(C(O)C2C=CC3C(=O)N(c4ccccc4)C(=O)C3N2Nc2ccccc2F)c(C)c1 (stereo not given)	1.29	-0.103	0.39	0.859	0.0286	-0.435	-0.909	-0.589	0.403	-0.746 (inactive)
COC(=O)C1=CC(CCCO)=CC(c2ccc(CN3CCCC3)cc2)N(Cc2cccc(OC(F)(F)F)c2)C=C1C(=O)OC (stereo not given)	1.6	1.11	0.875	1	0.325	-0.292	2.87	0.279	1.11	-3.06 (inactive)
COc1ccc([Si](C)(C)[C@@H]2[C@@H](CC(=O)N(CCO)Cc3ccccc3)O[C@]3(C(=O)N(Cc4cccc(N5CCCCC5=O)c4)c4ccccc43)[C@H]2C)cc1	0.112	0.869	0.518	-0.451	1.15	0.361	-0.171	1.46	0.349	0.151 (inactive)
CC1CC/C=C\[C@H]2OC34C=CCN(Cc5ccccc5)C(=O)[C@H]3N(C(CO)C(C)C)C(=O)[C@@H]4C2C(=O)O1 (stereo not given in full)	-0.696	-1.03	-0.475	-0.798	-0.528	-0.81	1.32	-0.722	0.389	-1.15 (inactive)
CN1C2C=C(CCCO)C(C3C(=O)N(C(N)=O)C(=O)C32)C1C1CC1 (stereo not given)	0.352	0.186	-0.158	0.481	-0.0169	-0.148	0.771	0.145	-0.123	-0.938 (inactive)
CO[C@H]1O[C@H](CO)[C@@H](OC(=O)Nc2ccccc2)[C@H](OC(=O)c2cc3ccccc3[nH]2)[C@H]1OC(=O)c1cc2ccccc2[nH]1	0.568	0.181	0.353	0.475	1.13	1.61	0.132	0.532	0.562	-0.378 (inactive)
CCOC(=O)C[C@H]1[C@H](OC(=O)Cc2ccc3c(c2)OCO3)[C@@H](NC(=O)c2ccc3ccccc3n2)c2cc(OCCCO)ccc2N1C(=O)c1ccccc1	-0.0867	0.381	-0.0076	0.364	0.803	0.902	2.23	0.755	0.326	-0.992 (inactive)
O=C(O)[C@@H]1[C@@H]2C(=O)N(c3ccccc3)C(=O)[C@@H]2C[C@@H]1Sc1ccccc1	-0.102	-0.683	0.236	-1.02	-1.19	-1.16	-0.677	-1.07	0.627	1.35 (inactive)
CS(=O)(=O)CCOC(=O)C1=CC(c2ccc(CO)cc2)=CC(C2CC2)N(Cc2sc3ccccc3c2Cl)C=C1C(=O)OCCS(C)(=O)=O (stereo not given)	1.27	0.795	0.716	0.88	1.28	0.881	2.04	0.851	0.861	-1.86 (inactive)
OCCCC1=CC(c2ccc(CN3CCCC3)cc2)N(Cc2cc3c(cc2Br)OCO3)CC1 (stereo not given)	0.448	0.049	0.172	0.65	1.07	0.262	0.157	0.695	0.266	0.391 (inactive)
COc1cc2c(cc1O)C(c1cccs1)N(Cc1cc3c(cc1Br)OCO3)CC2 (stereo not given)	1.83	1.28	0.822	0.976	1.08	0.75	-1.56	0.556	0.544	-0.657 (inactive)
COc1cc(NN2C(C(O)c3cc(OC)c(OC)c(OC)c3)C=CC3C(=O)N(C)C(=O)C32)cc(OC)c1OC (stereo not given)	0.661	1.07	0.368	0.169	0.67	0.0023	1.38	0.289	0.694	0.229 (inactive)
CN(C)C(=O)[C@]1(CCC(=O)OC(C)(C)C)N=C(c2ccc(OCCCO)cc2)O[C@@H]1c1ccccc1CN=[N+]=[N-]	1.31	1.21	0.706	0.961	1.25	-0.0399	1.03	0.0183	1.42	-0.703 (inactive)
CCCCCCCCCC(O)C1C=CC2C(=O)N(c3ccccc3)C(=O)C2N1Nc1cc(OC)c(OC)c(OC)c1 (stereo not given)	0.374	0.675	0.636	0.585	0.0214	-1.09	-0.512	-0.312	0.172	-1.96 (inactive)
NCCCCCNC(=O)[C@@H]1C[C@@H]2C(=O)N[C@@H](CCCCN)C(=O)N2[C@@H]1c1ccc(O)cc1	1.98	1.23	0.294	0.782	1.42	1.74	-0.862	1.57	1.14	-0.364 (inactive)
C#Cc1cc2ccccc2oc1=O	-0.314	-0.451	-0.393	-1.03	-2.22	-1.39	-1.14	-1.58	-1.12	-2.39 (inactive)
